Laboratory results as given in the supplement of paper PMC10849652.
About 7,900 targets were measured; listed, in parts, are those with a hit and a random draw of the rest. About 0.6% of all pairs of compound and target were hits. Values without a mark were called inactive.

biological target: ZWILCH (UniProt Q9H900); assay: log2 fold change, soluble protein after heating vs DMSO (PISA); higher = thermal stabilisation; K562 cells, 10 uM, 30 min; active = over 0.2 and 3.5 SD of the protein, either way, in both replicates (recomputed)
Sequence (Q9H900 whole entry, looked up): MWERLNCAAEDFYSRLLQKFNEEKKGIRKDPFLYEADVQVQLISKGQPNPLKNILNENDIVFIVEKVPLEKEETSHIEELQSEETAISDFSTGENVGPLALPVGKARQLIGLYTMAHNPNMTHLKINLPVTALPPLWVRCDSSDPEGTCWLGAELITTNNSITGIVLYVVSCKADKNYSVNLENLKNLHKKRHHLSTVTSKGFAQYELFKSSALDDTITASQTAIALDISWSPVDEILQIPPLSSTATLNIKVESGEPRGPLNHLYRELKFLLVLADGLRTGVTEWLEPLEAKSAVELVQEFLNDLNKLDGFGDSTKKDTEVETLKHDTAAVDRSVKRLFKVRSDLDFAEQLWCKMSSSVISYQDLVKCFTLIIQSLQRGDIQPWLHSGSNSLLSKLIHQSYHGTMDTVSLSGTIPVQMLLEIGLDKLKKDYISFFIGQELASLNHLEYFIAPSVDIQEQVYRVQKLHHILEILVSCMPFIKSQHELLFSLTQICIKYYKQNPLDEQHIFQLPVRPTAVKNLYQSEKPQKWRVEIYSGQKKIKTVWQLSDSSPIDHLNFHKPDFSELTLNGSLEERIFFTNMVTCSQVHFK
How it was run: (§1)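 Quantification of soluble protein used TMTpro 16plex LC-MS/MS, with channel sums equalised. Samples were the supernatant after 21,000xg for 90 min of pooled aliquots from K562 cells (2×10^6 cells/mL) treated with 10 μM compound for 30 min, heated for 3 min over 48°C-58°C, and extracted in PBS with 0.5% NP-40 at 4°C. Values, from duplicates, describe thermal stability against control samples on a log2 fold-change scale.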

| Structure (SMILES) | log2 fold change |
| --- | --- |
| CCCCN(Cc1ccc(C(=O)NO)cc1)C(=O)Nc1ccccc1 [Nexturastat A] | -0.008 |
| CC(C)C[C@@H](C=O)NC(=O)[C@H](CC(C)C)NC(=O)[C@H](CC(C)C)NC(=O)OCc1ccccc1 | 0.079 |
| Cc1cccc(-c2[nH]c(C(C)(C)C)nc2-c2ccc3nccnc3c2)n1 | 0 |
| Cc1ccc(NC(=O)c2ccc(CN3CC[C@H](N(C)C)C3)c(C(F)(F)F)c2)cc1Nc1nccc(-c2cncnc2)n1 [bafetinib] | -0.031 |
| CCN(CC)Cc1ccc2cc(COC(=O)Nc3ccc(C(=O)NO)cc3)ccc2c1 [givinostat] | 0.046 |
| Cc1ncc(-c2ccnc(Nc3ccc(S(C)(=O)=O)cc3)n2)n1C(C)C | 0.071 |
| NC(=O)Nc1cc(-c2cccc(F)c2)sc1C(=O)N[C@H]1CCCNC1 | 0 |
| O=C(O)c1ccc2c(c1)nc(Nc1cccc(Cl)c1)c1ccncc12 [silmitasertib] | 0.059 |
| Cn1cncc1[C@@](N)(c1ccc(Cl)cc1)c1ccc2c(c1)c(-c1cccc(Cl)c1)cc(=O)n2C [tipifarnib] | -0.01 |
| C[C@@H](Oc1cc(-c2cnn(C3CCNCC3)c2)cnc1N)c1c(Cl)ccc(F)c1Cl [crizotinib] | -0.068 |
| Cn1cc(-c2ccc3nnc(C(F)(F)c4ccc5ncccc5c4)n3n2)cn1 | -0.069 |
| CCN(CCCOc1ccc2c(Nc3cc(CC(=O)Nc4cccc(F)c4)[nH]n3)ncnc2c1)CCOP(=O)(O)O [barasertib] | 0.064 |
| CNCc1ccc(-c2[nH]c3cc(F)cc4c3c2CCNC4=O)cc1 [rucaparib] | -0.051 |
| CCn1c(C(=O)N(C2CC2)C2CC2)cc2c3c(ncn3C)c(Nc3cc(C)n(C)n3)nc21 | 0.021 |
| Cc1cccc(CC(=O)N2CCc3c2ccc(-c2cn(C)c4ncnc(N)c24)c3F)n1 | 0.027 |
| C=CC(=O)N1CCC[C@@H](n2nc(-c3ccc(Oc4ccccc4)cc3)c3c(N)ncnc32)C1 [ibrutinib] | -0.014 |

| Structure (SMILES) | log2 fold change |
| --- | --- |
| CC(C)(C)Cn1c(N)nc2ccc(-c3[nH]c(C(C)(C)C)nc3-c3ccc(F)cc3)nc21 [ralimetinib] | 0.049 |
| C#Cc1cccc(Nc2ncnc3cc(OCCOC)c(OCCOC)cc23)c1 [erlotinib] | 0.009 |
| O=C1c2ccccc2-c2n[nH]c3cccc1c23 | -0.007 |
| CN(CCOc1ccc(C[C@@H]2SC(=O)NC2=O)cc1)c1ccccn1 (racemic) [rosiglitazone] | 0.018 |
| c1cc(OCCN2CCCCC2)cc(-c2n[nH]c3ccc(-c4nnc[nH]4)cc23)c1 | -0.048 |
| NC1(Cc2ccc(Cl)cc2)CCN(c2ncnc3[nH]ccc23)CC1 | -0.049 |
| CNC(=O)c1ccccc1Nc1nc(Nc2ccc(N3CCOCC3)cc2OC)ncc1Cl | 0.027 |
| C/C(=N\NC(=O)c1cccc(S(=O)(=O)N2CCOCC2)c1)c1cc(Cl)ccc1O | 0.038 |
| Cc1cn(-c2cc(NC(=O)c3ccc(C)c(Nc4nccc(-c5cccnc5)n4)c3)cc(C(F)(F)F)c2)cn1 [nilotinib] | -0.047 |
| COc1cc2nc(-c3cc(F)ccc3O)nc(N[C@@H]3CNC[C@H]3C(C)(C)O)c2cc1OC | 0.03 |
| COc1cc2ncnc(Nc3ccc(F)c(Cl)c3)c2cc1OCCCN1CCOCC1 [gefitinib] | 0.125 |
| CC1=C(C(=O)Nc2cc3cn[nH]c3cc2F)C(c2ccc(C(F)(F)F)cc2)CC(=O)N1 (configuration not stated) | -0.051 |
| CCn1cc(-c2ccnc3[nH]c(-c4cccc(CN(C)C)c4)cc23)c(-c2ccc(NC(=O)N(C)C)cc2)n1 | 0.01 |
| COc1cc(C(=O)O)ccc1NC(=O)[C@@H]1N[C@@H](CC(C)(C)C)[C@](C#N)(c2ccc(Cl)cc2F)[C@H]1c1cccc(Cl)c1F [idasanutlin] | -0.051 |
| CN1CCC(CNc2ccc3ncc(-c4cccc(OC(F)(F)F)c4)n3n2)CC1 | -0.085 |

biological target: ZYG11B (UniProt Q9C0D3); assay: as above
Sequence (Q9C0D3 whole entry, looked up): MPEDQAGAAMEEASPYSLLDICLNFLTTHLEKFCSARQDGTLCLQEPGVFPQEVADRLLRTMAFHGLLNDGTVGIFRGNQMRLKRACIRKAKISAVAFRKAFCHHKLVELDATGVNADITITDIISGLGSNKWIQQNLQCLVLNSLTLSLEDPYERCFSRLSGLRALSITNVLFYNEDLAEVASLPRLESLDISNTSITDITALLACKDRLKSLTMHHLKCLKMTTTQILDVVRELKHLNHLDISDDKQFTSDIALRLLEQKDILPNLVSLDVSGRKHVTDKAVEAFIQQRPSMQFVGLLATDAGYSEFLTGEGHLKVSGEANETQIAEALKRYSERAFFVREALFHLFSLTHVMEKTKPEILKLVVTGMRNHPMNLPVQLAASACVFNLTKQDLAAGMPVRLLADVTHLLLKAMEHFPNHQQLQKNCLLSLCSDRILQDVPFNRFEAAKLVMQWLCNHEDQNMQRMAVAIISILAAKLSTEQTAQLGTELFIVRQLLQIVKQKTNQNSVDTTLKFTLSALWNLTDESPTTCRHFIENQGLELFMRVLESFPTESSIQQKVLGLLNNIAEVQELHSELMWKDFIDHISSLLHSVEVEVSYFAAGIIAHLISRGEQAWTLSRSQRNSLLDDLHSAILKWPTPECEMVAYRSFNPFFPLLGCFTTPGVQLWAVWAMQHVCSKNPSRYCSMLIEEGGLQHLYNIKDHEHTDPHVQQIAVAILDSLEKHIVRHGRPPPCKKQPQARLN
How it was run: as §1

| Structure (SMILES) | log2 fold change |
| --- | --- |
| CCCCN(Cc1ccc(C(=O)NO)cc1)C(=O)Nc1ccccc1 [Nexturastat A] | -0.011 |
| CC(C)C[C@@H](C=O)NC(=O)[C@H](CC(C)C)NC(=O)[C@H](CC(C)C)NC(=O)OCc1ccccc1 | 0.042 |
| Cc1cccc(-c2[nH]c(C(C)(C)C)nc2-c2ccc3nccnc3c2)n1 | -0.039 |
| Cc1ccc(NC(=O)c2ccc(CN3CC[C@H](N(C)C)C3)c(C(F)(F)F)c2)cc1Nc1nccc(-c2cncnc2)n1 [bafetinib] | -0.272 (active) |
| CCN(CC)Cc1ccc2cc(COC(=O)Nc3ccc(C(=O)NO)cc3)ccc2c1 [givinostat] | -0.009 |
| Cc1ncc(-c2ccnc(Nc3ccc(S(C)(=O)=O)cc3)n2)n1C(C)C | 0.037 |
| NC(=O)Nc1cc(-c2cccc(F)c2)sc1C(=O)N[C@H]1CCCNC1 | -0.033 |
| O=C(O)c1ccc2c(c1)nc(Nc1cccc(Cl)c1)c1ccncc12 [silmitasertib] | 0 |
| Cn1cncc1[C@@](N)(c1ccc(Cl)cc1)c1ccc2c(c1)c(-c1cccc(Cl)c1)cc(=O)n2C [tipifarnib] | 0.089 |
| C[C@@H](Oc1cc(-c2cnn(C3CCNCC3)c2)cnc1N)c1c(Cl)ccc(F)c1Cl [crizotinib] | -0.031 |
| Cn1cc(-c2ccc3nnc(C(F)(F)c4ccc5ncccc5c4)n3n2)cn1 | 0 |
| CCN(CCCOc1ccc2c(Nc3cc(CC(=O)Nc4cccc(F)c4)[nH]n3)ncnc2c1)CCOP(=O)(O)O [barasertib] | 0.044 |
| CNCc1ccc(-c2[nH]c3cc(F)cc4c3c2CCNC4=O)cc1 [rucaparib] | 0.061 |
| CCn1c(C(=O)N(C2CC2)C2CC2)cc2c3c(ncn3C)c(Nc3cc(C)n(C)n3)nc21 | -0.017 |
| Cc1cccc(CC(=O)N2CCc3c2ccc(-c2cn(C)c4ncnc(N)c24)c3F)n1 | -0.031 |
| C=CC(=O)N1CCC[C@@H](n2nc(-c3ccc(Oc4ccccc4)cc3)c3c(N)ncnc32)C1 [ibrutinib] | 0.022 |

| Structure (SMILES) | log2 fold change |
| --- | --- |
| CC(C)(C)Cn1c(N)nc2ccc(-c3[nH]c(C(C)(C)C)nc3-c3ccc(F)cc3)nc21 [ralimetinib] | -0.046 |
| C#Cc1cccc(Nc2ncnc3cc(OCCOC)c(OCCOC)cc23)c1 [erlotinib] | -0.015 |
| O=C1c2ccccc2-c2n[nH]c3cccc1c23 | -0.033 |
| CN(CCOc1ccc(C[C@@H]2SC(=O)NC2=O)cc1)c1ccccn1 (racemic) [rosiglitazone] | -0.055 |
| c1cc(OCCN2CCCCC2)cc(-c2n[nH]c3ccc(-c4nnc[nH]4)cc23)c1 | 0.002 |
| NC1(Cc2ccc(Cl)cc2)CCN(c2ncnc3[nH]ccc23)CC1 | 0.055 |
| CNC(=O)c1ccccc1Nc1nc(Nc2ccc(N3CCOCC3)cc2OC)ncc1Cl | -0.016 |
| C/C(=N\NC(=O)c1cccc(S(=O)(=O)N2CCOCC2)c1)c1cc(Cl)ccc1O | 0.006 |
| Cc1cn(-c2cc(NC(=O)c3ccc(C)c(Nc4nccc(-c5cccnc5)n4)c3)cc(C(F)(F)F)c2)cn1 [nilotinib] | 0.025 |
| COc1cc2nc(-c3cc(F)ccc3O)nc(N[C@@H]3CNC[C@H]3C(C)(C)O)c2cc1OC | 0.034 |
| COc1cc2ncnc(Nc3ccc(F)c(Cl)c3)c2cc1OCCCN1CCOCC1 [gefitinib] | 0.042 |
| CC1=C(C(=O)Nc2cc3cn[nH]c3cc2F)C(c2ccc(C(F)(F)F)cc2)CC(=O)N1 (configuration not stated) | -0.06 |
| CCn1cc(-c2ccnc3[nH]c(-c4cccc(CN(C)C)c4)cc23)c(-c2ccc(NC(=O)N(C)C)cc2)n1 | -0.085 |
| COc1cc(C(=O)O)ccc1NC(=O)[C@@H]1N[C@@H](CC(C)(C)C)[C@](C#N)(c2ccc(Cl)cc2F)[C@H]1c1cccc(Cl)c1F [idasanutlin] | 0.01 |
| CN1CCC(CNc2ccc3ncc(-c4cccc(OC(F)(F)F)c4)n3n2)CC1 | -0.113 |
